Screening data deposited in PubChem BioAssay by National Center for Advancing Translational Sciences (NCATS).
DT40 TDP1 CPT – growth inhibition of DT40 Tdp1-/-;hTDP1 cells with camptothecin (screen for TDP1 inhibitors) | chicken DT40 Tdp1-/-;hTDP1 cells + 20 nM CPT, ATP luminescence, 48 h | Potency, µM (top dose mostly 46.2 µM), usual class: inhibitors | hit rate 12% among 420,000 | AID 686979; further: nearly all actives have a fitted effect of over 55% in size
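Chicken DT40 Tdp1-/- cells complemented with human TDP1, 400 cells/well, exposed to compounds plus 20 nM camptothecin for at least 48 h at 37 C; viability read as ATP content by CellTiter-Glo luminescence.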
TDP1 cell noCPT – qHTS for Inhibitors of human tyrosyl-DNA phosphodiesterase 1 (TDP1): qHTS in cells in absence of CPT; DT40 Tdp1-/- hTDP1 cells, no CPT, ATP luminescence, 48 h; Potency, µM (top dose mostly 46.2 µM), usual class: inhibitors; hit rate 15% among 420,000; further: nearly all actives have a fitted effect of over 55% in size
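Readout: luminescence from CellTiter-Glo after 30 min in the dark at RT. Cells: DT40 Tdp1-/- with stable hTDP1, 400/well. Exposure: compounds alone, ≥48 hr, 37 °C.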
ELG1 DNA repair – ELG1-dependent DNA repair inhibition | HEK293T ELG1-luciferase reporter, luminescence, 16 h; DNA damage induced by 5-fluorouridine | Potency, µM (series often up to 46.1 µM), actives largely listed as inhibitors | hit rate 2.3% among 330,000 | AID 504467; further: nearly all actives have a fitted effect of over 55% in size
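Reporter activity after DNA damage by 5-fluorouridine is monitored. Compound-treated cells incubate 16 hr at 37 °C, then ONE-Glo is added for 30 min before luminescence reading.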
TDP1 inh – blocks human tyrosyl-DNA phosphodiesterase 1. recombinant TDP1, AlphaScreen DNA substrate cleavage. AID 485290. hit rate 0.28% among 350,000. Potency, µM (highest dose often 130 µM), hits mostly inhibitors; further: nearly all actives have a fitted effect of over 40% in size
Target sequence (Q9NUW8 whole entry, looked up): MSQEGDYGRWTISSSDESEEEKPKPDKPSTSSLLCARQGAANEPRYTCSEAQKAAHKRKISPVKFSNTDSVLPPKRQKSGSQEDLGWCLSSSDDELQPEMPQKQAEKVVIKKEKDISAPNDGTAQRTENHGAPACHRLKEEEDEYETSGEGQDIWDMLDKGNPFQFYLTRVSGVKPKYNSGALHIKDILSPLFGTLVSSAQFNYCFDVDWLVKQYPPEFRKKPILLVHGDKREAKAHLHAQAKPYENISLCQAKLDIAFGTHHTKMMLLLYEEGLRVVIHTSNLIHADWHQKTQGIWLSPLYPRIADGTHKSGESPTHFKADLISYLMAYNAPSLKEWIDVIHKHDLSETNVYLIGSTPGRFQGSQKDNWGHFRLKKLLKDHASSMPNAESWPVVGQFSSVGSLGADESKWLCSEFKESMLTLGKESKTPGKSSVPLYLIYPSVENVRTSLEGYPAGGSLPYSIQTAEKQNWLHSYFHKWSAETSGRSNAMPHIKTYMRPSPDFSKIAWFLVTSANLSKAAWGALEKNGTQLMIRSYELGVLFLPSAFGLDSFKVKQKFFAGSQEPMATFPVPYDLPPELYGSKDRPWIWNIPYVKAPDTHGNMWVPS
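Enzyme-compound mixtures sat 15 min at room temperature, followed by a 5 min reaction with 15 nM final substrate and 10 min with AlphaScreen beads. Recombinant human Tdp1 was used at 1 nM final.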
Giardia kill – Giardia lamblia killing. hit rate 0.15% among 340,000. activity change, % at 7.66 µM, hits read low. Giardia lamblia trophozoite viability; in the data active means activity change below about -80%; inconclusive means between about -30% and that limit;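 further: parasites exposed to compound for two days anaerobically before the ATP read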
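Each well holds 100 Giardia trophozoites and compound. After two days (48 hrs) at 37 deg C in anaerobic conditions, ATP is quantified by luminescence.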
IL1B secr inh – inflammasome signaling inhibition, IL-1 beta readout. THP-1 LPS/ATP IL-1B secretion, AlphaLISA, 16 h; active compounds read low. activity change, % at 57.5 µM. hit rate 4.7% among 360,000; in the data active means activity change below about -50%; inconclusive means mostly about -30% to -49%
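THP-1 cells pretreated 1 hr with compounds (up to 57.5 uM final), then stimulated with LPS (250 ng/mL final) plus ATP (1.25 mM final); secreted IL-1B measured by AlphaLISA after 16 hr, decreased signal indicating inhibition.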
A number is an active result; n = inactive; u = inconclusive; x = not tested or not shown; ! = not confirmed by another sample; [ ] = remark or other dose. An excerpt weighted towards active compounds, which were near 19% of everything screened. Unless noted, the call rests on the fitted dose curve; in most records, active means well fitted curve in the direction sought with a large enough effect; inconclusive means small, poorly fitted or top-dose-only effect, or another doubt; inactive means no such curve, though single readings can be large; an effect the other way counts as inactive or inconclusive.

SMILES	DT40 TDP1 CPT	TDP1 cell noCPT	ELG1 DNA repair	TDP1 inh	Giardia kill	IL1B secr inh
COc1ccc(NC(=O)CSCC(=O)Nc2ccccc2N2CCCCC2)cc1	u	29µM	n	n	n	n
COc1ccc2oc(=O)cc(CN3CCN(C(=O)c4ccccc4)CC3)c2c1	u	u	x	n	x	x
COc1ccc(C(=O)Nc2ccnn2C2CCN(C(=O)C3CCOC3)CC2)cc1 (centres undefined)	n	n	n	n	n	n
CCOc1ccc(NC(=O)c2c(Nc3ccc(OC)cc3OC)sc(C(=O)c3ccc(Cl)cc3)c2N)cc1	12µM	13µM	x	n	x	x
COc1ccc(Nc2cc(C)c3c(O)cccc3n2)cc1	21µM	10µM	u	x	n	u
O=C(Nc1c2c(nn1-c1ccc(Cl)cc1)CS(=O)(=O)C2)c1cccc(F)c1	20.6µM	18.4µM	x	n	x	x
O=C(O)c1ccc2c(c1)S(=O)(=O)c1ccccc1C2=O	n	n	n	x	n	n
Cc1cccc(NC(=O)NC(C)CCc2ccccc2)c1 (centres undefined)	n	n	u	n	n	-56.6
CC(C)(C)c1ccc(OCC(=O)NCc2ccco2)c(Br)c1	n	23µM	u	n	n	n
COc1cc(NC(=O)c2[nH]c(C)c(C(C)=O)c2C)cc(OC)c1OC	n	n	n	n	n	n
Cc1ccccc1C1(CC(=O)N2CC3CC4CC(C3)CC2C4)CC(=O)N(Cc2cccnc2)C1=O (centres undefined)	n[9.04 µM]	u	x	x	x	x
CCOC(=O)c1cnc(N2CCN(c3cccc(C)c3C)CC2)c2ccccc12	u	u	x	n	x	x
Cc1nnc(N2CCCC(C(=O)NCCc3ccccc3)C2)c2nn(-c3ccccc3)c(C)c12 (centres undefined)	u	18.4µM	x	n	x	x
CN(C(=O)c1cccc(NC(=O)Cc2cccc([N+](=O)[O-])c2)c1)C1CC1	n	n	n	n	n	n
O=C1C=CC(=Nc2cccc3c2C(=O)c2ccccc2-3)O1	n	u	x	x	n	-93
Cc1nc2ccc(C(=O)Nc3cccc([N+](=O)[O-])c3)cc2s1	u	18µM	n	n	n	n
O=C(c1ccco1)N1CCN(c2nc3ccc(Cl)cc3s2)CC1	u	23µM	x	n	x	x
N=c1c(C(=O)NC2CCCCC2)cc2c(=O)n3ccccc3nc2n1CCc1ccccc1	u	20.6µM	u	n	n	n
Cc1ccc(C)c(NC(=O)Cn2c(=O)n(Cc3cccs3)c(=O)c3cccnc32)c1	18µM	13µM	x	n	x	x
COc1ccc(/C=C/C(=O)c2ccc(OC)cc2OC)cc1	u	u	n	n	n	-105
CCCCN(CC)CCNC(=O)CCC(=O)Nc1ccc2nc(N3CCN(C)CC3)cc(C)c2c1	n	n	u	n	n	u
COc1ccccc1N1CCN(C(=O)c2cc3c(=O)oc4ccccc4c3s2)CC1	n	n	x	n	x	x
OC1(c2cccs2)CN(c2ccc(Br)cc2)C2=[N+]1CCCS2 (centres undefined)	u	14.6µM	u	n	n	u
CN(C)CCn1c2c(c(SCC(=O)Nc3ccc4c(c3)OCCO4)nc1=O)CCCC2	n	n	n	n	n	n
CC1(C)CC[C@]2(C(=O)n3ccnc3)CC[C@]3(C)[C@H](C(=O)C=C4[C@@]5(C)C=C(C#N)C(=O)C(C)(C)[C@@H]5CC[C@]43C)[C@@H]2C1	0.581µM	0.651µM	x	x	n	-100.2
SMILES	DT40 TDP1 CPT	TDP1 cell noCPT	ELG1 DNA repair	TDP1 inh	Giardia kill	IL1B secr inh
CC(C)(C)c1ccc(OCC(=O)NNC(=S)NC(=O)c2ccco2)c(Br)c1	21µM	10µM	n	n	n	n
CC(C)C(=O)Nc1ccc(-c2nnc(-c3ccccc3)o2)cc1	n	u	u	x	n	n
CCCNC(=O)c1ccc2c(c1)nc(C)n2-c1cccc(C)c1	16µM!	u	n	n	n	n
Nc1cccc(NP(=O)(c2ccccc2)c2ccccc2)c1	n	n	n	n	n	n
CC(=O)c1ccc(NC(=O)C2CCCN2S(=O)(=O)c2ccc(C)cc2)cc1 (centres undefined)	u	u	n	n	n	n
OC(Cc1ccc2ccccc2n1)c1ccccc1 (centres undefined)	n	u	x	x	x	x
CC(CCc1ccccc1)NC(=O)COC(=O)c1ccccc1O (centres undefined)	n	n	n	n	n	n
CSc1nc2ccc(NC(=O)C3CC(=O)N(Cc4ccccc4)C3)cc2s1 (centres undefined)	n	u	n	n	n	n
COc1ccc2[nH]c(S(=O)Cc3ncc(C)c(OC)c3C)nc2n1 (centres undefined)	u	27µM	x	x	x	x
Cc1cccc(NC(=S)N/N=C/c2cccc([N+](=O)[O-])c2)c1	u	u	n	n	n	n
COc1ccc(/C=C/C2=Nc3ccccc3NC(C)(C)C2)cc1OC	u	u	u	x	n	x
CC(C)CCNC(=O)c1cc(-c2cccs2)nc2ccccc12	u	u	n	x	n	n
Cn1c(=O)oc2cc(S(=O)(=O)N3CCCC(C(=O)NCCc4ccccc4)C3)ccc21 (centres undefined)	n	n	x	n	x	x
Cn1c(SCC(=O)Nc2nc3ccccc3s2)ncc(C(=O)Nc2ccccc2)c1=O	n	n	x	n	x	x
Cc1ccc(/C=C/C(=O)N2CCc3ccccc32)o1	6.51µM	13µM	u	u	n	-80.8
CC(=O)Nc1ccc(CN2C(=O)C(C)(C)ON=C2c2ccc(NC(C)=O)cc2)cc1	n	n	x	x	x	n
COc1cc(OC)cc(C(=O)NCCC(=O)NCCc2ccc(OC)c(OC)c2)c1	n	n	n	n	n	n
C[C@H](O)C#Cc1cnc2c(c1)C(=O)N([C@H](C)CO)C[C@@H](C)[C@@H](CN(C)Cc1ccc(-c3ccccc3)cc1)O2	u	1.3µM	x	x	x	-107.9
CC(C)(C)c1ccc(-c2nc(NCc3cccnc3)c3ccccc3n2)cc1	u	u	u	n	n	-65.5
O=C(Nc1nc(-c2ccccn2)cs1)c1ccc(Br)s1	1µM	0.65µM	n	n	n	n
FC(F)(F)c1cccc(Nc2nc3nonc3nc2Nc2ccc(Cl)cc2)c1	0.23µM	0.58µM	x	x	x	x
COc1cc(Cl)c(C)cc1NC(=O)CN1C(=O)C2CC=CCC2C1=O (centres undefined)	n	n	n	n	n	n
COc1ccc(C)c2sc(N3CCN(C(=O)c4cccc(F)c4)CC3)nc12	n	n	x	n	x	x
CSC1=N/C(=C\c2ccccc2Cl)C(=O)N1N(C)C	n	u	n	n	n	n
CC(=O)Nc1ccc(S(=O)(=O)NCCSCc2ccc(Cl)cc2Cl)cc1	u	18.4µM	u	n	n	-56.5
